In PubChem BioAssay AID1986 (Sanford-Burnham Center for Chemical Genomics, 2009) one finds inhibition data, which are given here for 60 compounds.

This experiment in a line: cell-free HIV fusion peptide-binding blockers – biochemical, uHTS, fluorescence dequenching, primary screen (AID 1986). Particulars: 30 min, stronger effect = higher value.
[1] abbreviates: measured here: repeat confirmation average inhibition, at 18.6 µM.

Screen size: about 290,000 compounds; about 890 (0.31%) were called active. The sample holds actives, similar compounds and a random draw of the others, so the mix is not that of the screen. Cut-off read from the data, not from the text of the source: active = inhibition mostly above about 52% (no sharp cut-off); inactive = mostly below about 76%.

`O=C(O)CCN1C(=O)/C(=C/c2ccc(-c3nc4ccccc4s3)o2)SC1=S`: the inhibition (as a rule, the relative decrease from the control value, in per cent) (at 20 µM) is 24.8% (inactive).

In the case of `COc1ccc(/C=C/C(=O)NC(=S)Nc2ccccc2)cc1OC`, the inhibition (at 20 µM) is 1.5% (inactive).

With `CCOC(=O)C1(Cc2ccccc2)CCCN(Cc2cnn(CC)c2)C1` (stereo unspecified), where the note is “at 20 µM”, the inhibition is -1.6% (inactive).

`c1ccc(Oc2ncnc3sccc23)cc1`: under “at 20 µM”, the inhibition was -1.5% (inactive).

As for `COc1ccccc1C(=O)NNC(=O)c1ccc2ccccc2c1`, the inhibition (at 20 µM) was 0.5% (inactive).

For the compound `O=C1c2cccc3c(N4CCCCC4)ccc(c23)C(=O)N1CCO`, under “at 20 µM”, the inhibition is -0.2% (inactive).

Take `COc1ccc(/C=C2\N=C(c3ccc(C)cc3)OC2=O)cc1`: where the note is “at 20 µM”, the inhibition is 1.1% (inactive).

On to `O=c1[nH]c2ccccc2nc1/C=C(\O)c1cccs1`, for which the inhibition (at 20 µM) was 66.1% (active).

For the compound `C/C=C(\C)CN1CCN(c2ccccc2F)CC1`, the inhibition (at 20 µM) was -0.4% (inactive).

Consider `Cn1c(CC(=O)Nc2ccc(Cl)cc2)nnc1SCC(=O)N1CCOCC1`, for which the inhibition (at 20 µM) was -1% (inactive).

Take `Cc1ccccc1C(=NC(=O)c1ccccc1)c1ccccc1`: the inhibition (at 20 µM) was 0.6% (inactive).

As for `O=C(O)CSc1cc(C(=O)c2ccccc2O)cn2c(=O)c3c(-c4ccccc4)csc3nc12`, for the setting “at 20 µM”, the inhibition is 59.6% (active).

On to `O=C(O)C(Cc1ccccc1)N1C(=O)/C(=C/c2cccnc2)SC1=S` (stereo unspecified), for which the inhibition (at 20 µM) is 1.1% (inactive).

Take `CC(Oc1ccccc1)C(=O)NNC(=O)c1cccs1` (stereo unspecified): the inhibition (at 20 µM) was -0.2% (inactive).

On to `O=C(Nc1cccc(OCC(=O)N2CCOCC2)c1)c1ccc(C(F)(F)F)cc1`, for which the inhibition (at 20 µM) was 1.4% (inactive).

Take `COc1cccc(C2C3CN(C)CC=C3C(C#N)=C(N)C2(C#N)C#N)c1OC` (stereo unspecified): the inhibition (at 20 µM) was 149% (inactive).

For `COc1ccc(N2C(=O)c3cccc4c(N(C)CCO)ccc(c34)C2=O)cc1`, where the note is “at 20 µM”, the inhibition was 150% (inactive).

Take `O=C(O)CCCN1C(=O)/C(=C/c2cn(-c3ccccc3)nc2-c2cccs2)SC1=S`: the inhibition is, setting by setting: (at 20 µM) 79.6% (active); under setting [1], 142%.

For `O=C(CSc1nc2ccccc2c(=O)n1Cc1ccco1)N1CCN(c2ccccc2)CC1`, the inhibition (at 20 µM) was -4.4% (inactive).

Take `Cc1nnc(NC(=O)C23CC4CC(CC(C4)C2)C3)s1`: the inhibition (at 20 µM) is 2.2% (inactive).

Consider `Cc1cc(N2C(=O)C(O)=C(C(=O)c3ccco3)C2c2ccc([N+](=O)[O-])cc2)no1` (stereo unspecified), for which the inhibition (at 20 µM) was 1.4% (inactive).

Turning to `Cc1cc(/C=C2\SC(=S)N(Cc3ccco3)C2=O)c(C)n1-c1cccnc1`, the inhibition reads like this: (at 20 µM) 53.6% (active); under setting [1], 94.4%.

`CC(C)OC(=O)c1c2c(n3ccccc13)C(=O)c1ccccc1C2=O`: the inhibition (at 20 µM) is 103% (active).

In the case of `O=C1N=C(N2CCN(c3ccccc3)CC2)S/C1=C/c1ccco1`, where the note is “at 20 µM”, the inhibition is -1.8% (inactive).

`CC(CNC(=O)CCS(=O)(=O)c1cc2c(cc1Cl)NC(=O)CO2)c1ccccc1` (stereo unspecified): the inhibition (at 20 µM) is -0.3% (inactive).

As to `COc1ccc(S(=O)(=O)/N=C2/NC(=O)/C(=C/c3ccco3)S2)cc1`, the inhibition is 70.3% (inactive) (at 20 µM) and 9.9% under setting [1].

With `CCSC1=N/C(=C\c2ccc3c(c2)OCO3)C(=O)S1`, for the setting “at 20 µM”, the inhibition is 9.4% (inactive).

With `Cc1ccc(C(=O)Nc2ccc(Oc3ccc(C(=O)O)c(C(=O)O)c3)cc2)cc1C`, under “at 20 µM”, the inhibition was 17.4% (inactive).

Turning to `Cc1ccc(NC(=O)c2ccccc2NS(=O)(=O)c2ccc(Cl)s2)cc1`, the inhibition is 56.3% (inactive) (at 20 µM) and 29% under setting [1].

As to `C[C@@H]1Cc2c(O)c(O)cc(O)c2C(=O)O1`, the inhibition (at 20 µM) was 27.3% (inactive).

Consider `CN(C)CCN(C(=O)/C=C/c1cccs1)c1nc2ccc(F)cc2s1`, for which the inhibition (at 20 µM) was -3.5% (inactive).

For the compound `Cc1cc(-c2csc(NC(=O)c3ccc(C#N)cc3)n2)c(C)n1Cc1ccco1`, the inhibition (at 20 µM) was 56.1% (active).

Take `Cc1nn(C)cc1CNC(=O)c1cccc(F)c1`: for the setting “at 20 µM”, the inhibition was -1.7% (inactive).

As for `O=C1OC(c2cccs2)=N/C1=C\c1ccc(-c2cccc(Cl)c2)o1`, the inhibition (at 20 µM) was 55.7% (inactive) and the inhibition under setting [1] was determined as 21.2%.

In the case of `O=c1c(-c2nc3ccccc3o2)c2oc3ccccc3n2c2ccccc12`, the inhibition (at 20 µM) is -2.3% (inactive).

Turning to `CCCCNC(=O)O/N=C(\N)CS(=O)(=O)C(C)(C)C`, the inhibition (at 20 µM) was -2.3% (inactive).

Take `COC(=O)c1ccc2c(c1)C(C)(C)C(/C=C/c1ccc(OC)c(OC)c1OC)=[N+]2C`: the inhibition (at 20 µM) was 10.3% (inactive).

For the compound `O=C(O)CCCCCCCC(=O)O`, for the setting “at 20 µM”, the inhibition was -0.3% (inactive).

With `Nc1c(C(=O)N/N=C/c2ccc(F)cc2)oc2nc(-c3ccccc3)cc(-c3ccco3)c12`, the inhibition (at 20 µM) was 44.8% (inactive).

In the case of `N/C(=N\NC(=O)c1cccs1)c1cc2cc(Cl)ccc2oc1=O`, the inhibition (at 20 µM) is 2.7% (inactive).

For the compound `COc1ccc(N=C2NC(=O)/C(=C\c3ccco3)S2)cc1`, the inhibition (at 20 µM) was 42% (inactive).

As for `O=C(O)CS(=O)CC(=O)Nc1cccc(C(F)(F)F)c1` (stereo unspecified), the inhibition (at 20 µM) was 0.3% (inactive).

With `CCc1cc[n+](-c2nc3ccccc3nc2[N-]S(=O)(=O)c2ccc(Br)s2)cc1`, for the setting “at 20 µM”, the inhibition was 96.6% (active).

Regarding `CCn1c(C)c(C(C)=O)c(N2CCN(c3ccccn3)CC2)nc1=S`, the inhibition (at 20 µM) is 6.8% (inactive).

`CCc1ccc(N=C2NC(=O)/C(=C/c3ccc(OCC(=O)O)c(OC)c3)S2)cc1`: the inhibition reads like this: (at 20 µM) 55.1% (inactive); under setting [1], 26.6%.

Regarding `COc1ccc([N+](=O)[O-])cc1/C=N/NC(=O)/C(=C\c1cccs1)NC(=O)c1ccccc1`, the inhibition (at 20 µM) is -1.3% (inactive).

Consider `O=C(Nc1sc2c(c1C(=O)O)CCC2)c1ccc(F)cc1`, for which the inhibition (at 20 µM) is 6.4% (inactive).

As to `CCCc1ccc2oc(C(=O)NCCN3CCCC(O)C3)c(C)c2c1` (stereo unspecified), the inhibition (at 20 µM) is 0.9% (inactive).

With `CCOc1ccc(NC(=O)CSc2ncn[nH]2)c([N+](=O)[O-])c1`, the inhibition (at 20 µM) was 0.8% (inactive).

As for `O=C(COc1ccc(Br)cc1Cl)NC(=S)Nc1ccccn1`, the inhibition (at 20 µM) was -1.1% (inactive).

On to `NC(=O)[C@@H]1CC2(CC(c3cccc(NC(=O)[C@@H]4CCC(=O)N4)c3)=NO2)CN1C(=O)Cc1ccc([N+](=O)[O-])cc1` (stereo partly specified), for which the inhibition (at 20 µM) is -1.2% (inactive).

For `CCCCNC(=O)Oc1c(Br)cc2sc(=O)oc2c1Br`, where the note is “at 20 µM”, the inhibition is 54.3% (active).

In the case of `O=C(CN1c2ccccc2S(=O)(=O)c2ccccc21)NCc1ccccc1`, the inhibition (at 20 µM) is -0.5% (inactive).

Take `O=[N+]([O-])c1ccc2c(c1)oc1ccccc12`: the inhibition (at 20 µM) is -0.8% (inactive).

`COC(=O)c1nnn(-c2ccccc2)c1N`: the inhibition (at 20 µM) was -4.4% (inactive).

With `CC(=O)Sc1nc(-c2ccccc2)[nH]c1S(=O)(=O)c1ccc(C)cc1`, the inhibition (at 20 µM) is 60.7% (active).

As for `COc1cc(C(=O)NCC(=O)N/N=C(/C)c2cccs2)cc(OC)c1OC`, for the setting “at 20 µM”, the inhibition is -1.2% (inactive).

`O=C(O)c1cccc(NC(=S)N/N=C/c2cccc(O)c2)c1`: the inhibition (at 20 µM) is 1.3% (inactive).

Regarding `CCc1c(-c2ccccc2)nc2sc3c(c2c1N)CCCC3`, the inhibition (at 20 µM) is 0.7% (inactive).

`O=C(O)c1cccc(Cn2c(Cl)c(/C=N/NC(=O)c3ccccc3O)sc2=O)c1`: the inhibition (at 20 µM) was 28.1% (inactive).
